# Compounds with a hit are over-represented: about 3.8% of the library has one in this group of screens.
# Mot1-301 SUMO: blocks SUMOylation pathway, rescuing yeast Mot1-301 growth. S. cerevisiae Mot1-301 growth rescue, ATP luminescence, 38.5C; percent above DMSO median, 100 means doubled. growth rescue, % at 18.8 µM. 320,000 tested, 1% active. AID 2716;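 active = every valid replicate shows activation above 250% relative to neutral control wells; inactive = the rest, any valid replicate at or below 250%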;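 note: OY570 slx delta 5 strain wells were the positive control but not used for scaling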
# FAS TE block: blocks the thioesterase domain of human fatty acid synthase; inhibition, % at 15 µM; recombinant FAS-TE, OMFH fluorogenic substrate, fluorescence endpoint; 360,000 tested, 0.67% active;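 active = compounds whose normalised, plate-corrected inhibition of enzyme fluorescence in the single-dose primary screen is 50% or more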;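 note: 0% = DMSO with enzyme and 100% = substrate without enzyme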
# MPTP block: inhibitors of mitochondrial permeability transition pore | inhibition, % at 10 µM | isolated mouse mitochondria, Ca2+ swelling absorbance, 30 min | 360,000 tested, 1.4% active;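 active = inhibition of 50% or more, scaled per plate between neutral and stimulator controls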;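 note: 0% = DMSO wells given calcium and 100% = 1 mM EGTA wells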
# CR mimetic SO: caloric restriction mimetics inhibiting age-related superoxide in yeast | superoxide response (% of plate mean), % at 10 µM | S. cerevisiae aged cells, superoxide DHE fluorescence; active compounds read low | AID 2690 | 330,000 tested, 0.18% active;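 active = superoxide response under a set limit, about three screen SD below normal, cut at about 65% in these data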;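 note: yeast aged for seven days with compound at 30 °C before DHE staining; 100% = average MFI of all compound-treated wells on the plate with controls excluded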
# H9c2 protect: myocardial damage modulation in H9c2 cells; H9c2 cardiomyocytes, H2O2 injury protection, ATPLite, 2 h; protection from H2O2 cell death, % at 20 µM; 360,000 tested, 0.63% active; AID 588492;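 active = compounds giving at least 50% protection of heart cells from peroxide-induced death in the single-dose screen, raw or plate-pattern-corrected value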;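 note: 0% = DMSO wells with peroxide and 100% = DMSO wells without peroxide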
# aDG glyco up: alpha-DG glycosylation activation. Pro5-aDG cells, alpha-DG glycosylation AlphaScreen (IIH6); 0% Pro5, 100% B10-LARGE cell signal. activation, % at 10 µM. 360,000 tested, 0.22% active;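 active = activation of at least 8% versus controls, or a plate z-score of at least 8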;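 note: Pro5 are CHO cells carrying HIG-tagged alpha-DG that lacks glycosylation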
# Yeast Mot1 SUMO: SUMO pathway inhibitors in yeast Mot1-301 growth; shares compounds with Mot1-301 SUMO; S. cerevisiae Mot1-301 galactose growth, ATP luminescence, 24 h; -100 = growth of slx-deleted rescue strain; growth activity, percent, % at 42 µM; 2,300 tested, under 10 active; AID 493004;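 active = Signal drops as the depositor expects, and the fitted half-maximal dose is no more than ten times the top valid tested dose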;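 note: more negative values mean stronger growth rescue toward the control strain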
# * marks the source's active call; other numbers are inactive results; . = no result given; + = active, no number.
SMILES,Mot1-301 SUMO,FAS TE block,MPTP block,CR mimetic SO,H9c2 protect,aDG glyco up,Yeast Mot1 SUMO
O=c1cc(C(F)(F)F)c2sc(N3CCCCC3)nc2[nH]1,429*,-2,1,140,-4,0,0
Cc1cc(Cl)ccc1OCCCC(=O)OCC(N)=O,-5,-1,1,113,8,0,.
CC(C)c1nc(SCC(=O)NCC2CCCO2)c2c(=O)n(C)c(=O)n(C)c2n1 (stereo not given),-4,-5,-1,118,5,0,.
CC(=O)c1ccc(N2CCN(CC(=O)Nc3cc(C)on3)CC2)cc1,483*,-3,-3,105,4,0,1
Fc1ccc(NC(=S)Nc2cccnc2)cc1,-3,-11,-2,98,-6,0,.
CCCNC(=O)C(CC)NC(=O)c1cccc([N+](=O)[O-])c1 (stereo not given),-1,10,0,116,3,0,.
Cc1ccc(C(C(=O)NC2CCCCC2)N(CCC(C)C)C(=O)CNC(=O)c2ccco2)o1 (stereo not given),+,3,0,86,6,0,-1
CCOC(=O)C1=C(C)NC(C)=C(C(=O)OCC)C1C(=O)OCC(=O)N1CCOCC1,-1,0,0,107,0,0,.
COc1ccc2c(c1)[C@H]1[C@H](CO2)[C@H](c2ccccc2)[C@]2(C)C(=O)Nc3ccc(F)cc3C(=O)N12,904*,40,0,96,-6,0,-1
CCN(CC)c1ccc(Nc2nc(N3CCOCC3)c3ccccc3n2)cc1,0,5,29,91,-17,0,.
O=C1[C@H]2[C@@H](c3ccccc3)N[C@]3(CCCN(Cc4ccc(Cl)cc4)C3=O)[C@H]2C(=O)N1Cc1ccccc1,.,22,0,.,12,0,.
CCOC(=O)c1cc2sc(C)cc2n1CC(=O)Nc1ccc2c(c1)OCCO2,784*,11,2,81,-12,0,0
CCOc1ncccc1-c1nc(-c2cccs2)no1,916*,7,0,79,0,0,0
COc1cccc(NC(=O)CSc2nnc(Cn3cnc([N+](=O)[O-])n3)n2C)c1,2,-7,11,130,10,0,.
COc1cc(/C=C(\C#N)C(=O)Nc2ccc(C(=O)O)cc2)ccc1OC(=O)c1cccc(F)c1,827*,19,1,95,5,0,1
O=C(OCCCN=C1NS(=O)(=O)c2ccccc21)c1cccs1,579*,-4,-1,116,-6,0,0
O=CNc1c(Cl)cc2c(c1Cl)Cc1cc([N+](=O)[O-])ccc1-2,.,21,-1,.,-7,1,.
COc1ccc2nc(SCC(=O)N(C)CC(=O)Nc3ccc(F)cc3)[nH]c2c1,558*,-5,-3,90,0,0,0
CCOc1ccccc1CN1CCN(Cc2ccc3cc(F)ccc3n2)CC1CCO (stereo not given),12,-2,-1,99,6,0,.
CCOc1cc(NC(=O)c2ccccn2)c(OCC)cc1NC(=O)c1ccccc1,92,7,-1,99,3,0,.
COC(=O)NCC(C)OC(=O)Nc1cccc(Cl)c1 (stereo not given),131,0,-1,128,0,0,.
CC(C)COc1ccc(C(=O)Nc2ccc([N+](=O)[O-])cc2)cc1,691*,-2,-2,124,-6,0,0
COc1ccc(OC)c(Cc2nnc(CCC(=O)NCc3ccsc3)o2)c1,+,-10,-4,97,0,0,0
COc1ccc(S(=O)(=O)N2CCOC23CCN(S(C)(=O)=O)CC3)cc1,-15,-6,-3,98,-4,0,.
CC1(C)C2CC[C@]3(C)C(CC=C4[C@@H]5C[C@@](C)(CO)[C@@H](O)C[C@]56C[C@@H](OC6=O)[C@]43C)[C@@]2(C)CC[C@@H]1O (stereo not given in full),369*,0,0,102,1,0,0
SMILES,Mot1-301 SUMO,FAS TE block,MPTP block,CR mimetic SO,H9c2 protect,aDG glyco up,Yeast Mot1 SUMO
CSc1ccccc1-n1nnnc1SCC(=O)Nc1ccccc1C,506*,-1,-1,99,-2,0,0
CN(C)c1ccc2nc3ccc(=[N+](C)C)cc-3sc2c1,557*,-2,48,84,-30,47*,-2
Cc1cc(NC(=O)c2cccs2)ncc1NC(=O)C(C)(C)C,0,-4,-1,95,-4,0,.
CC[n+]1c(/C=C(\C)SC)sc2ccccc21,540*,-6,1,100,-14,0,-1
CN(C(=O)COC(=O)c1ccc(=O)n(Cc2ccccc2)n1)C1CCCCC1,14,-2,0,114,1,0,.
CCCn1c(N)cc(=O)n(CCC)c1=O,792*,-5,0,96,5,0,0
CN(C(=O)COC(=O)c1cc2ccccc2cc1O)c1c(N)n(Cc2ccccc2)c(=O)[nH]c1=O,427*,-2,-1,102,4,0,0
CC(=O)NNc1cc(C)nc(NS(=O)(=O)c2ccc(C)cc2)n1,-5,-2,0,103,2,0,.
Cc1ccc(S(=O)(=O)/N=C(/Sc2ccccc2C(=O)O)c2ccccc2)cc1,342,16,2,113,-3,0,.
CCN(CC)S(=O)(=O)c1ccc(S(=O)(=O)N2CCC(C(=O)NC3CCN(Cc4ccccc4)CC3)CC2)cc1,634*,-10,0,97,2,0,0
COc1ccc2c(c1)OC[C@H]1[C@H]2N2C(=O)c3cc(C)ccc3NC(=O)[C@@]2(C)[C@H]1c1ccccc1,+,76*,0,91,-4,0,0
COc1ccc(OCC(O)Cn2c(N3CCCCC3)nc3c2c(=O)n(C)c(=O)n3C)cc1 (stereo not given),4,-3,0,97,10,0,.
COCCNC(=O)C1(C)CCN(C(=O)c2oc3ccccc3c2C)C1 (stereo not given),.,-7,-1,.,1,0,.
COc1ccc(CC(=O)Nc2ccc(S(=O)(=O)Nc3cc(C)nc(C)n3)cc2)cc1OC,.,-4,0,.,3,0,.
O=C(c1cc(N2C(=O)C3C4CCC(C4)C3C2=O)ccc1Cl)N1CCCCCC1 (stereo not given),361*,-6,3,99,4,0,1
O=C(Oc1ccc2c(c1)OCO2)c1cccs1,478*,1,2,101,-1,0,1
O=C(Nc1nc(-c2cccs2)c(C(=O)C(F)(F)F)s1)c1ccco1,44,4,4,133,-8,0,.
CCN(CC)c1ccc2c(C)c(CN3CCOCC3)c(=O)oc2c1,+,-11,-1,101,-2,0,-1
Cc1cc(C)n(CCCNC(=O)CN(C)S(=O)(=O)c2ccc(Cl)cc2)n1,817*,-7,0,86,0,0,0
CCCCCC(=O)Nc1ccc(-c2csc(N)n2)cc1,471*,3,0,108,-17,0,-1

# Screens (PubChem BioAssay)
